HSF-1 act – increases HSF-1 driven luciferase reporter signal; activation, % at 9 µM; 1.7% of 300,000 active; NIH3T3-HGL HSF-1 luciferase reporter, MG132, 8 h; 100% = twice DMSO control signal;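 active means mean replicate activation of at least 50% with a set share of replicates each reaching 50%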;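 further: 0% = median of the neutral control wells and 100% = twice that signal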
S1P3 antagonist – S1P3 (human) receptor antagonism | Q99500 | CHO S1P3 NFAT-BLA reporter, FRET fluorescence, antagonist mode | inhibition, % at 4.98 µM | 0.27% of 170,000 active | AID 485;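 active means inhibition above the plate cutoff, the mean inhibition of test wells on that plate plus 3 SD, cut at about 28% in these data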;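 further: cells challenged with S1P at its EC80 of 0.8 µM; blue over green emission ratio from cleaved BLA substrate after 4 h stimulation; 0% = S1P-stimulated wells and 100% = unstimulated DMSO-only wells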
S1P4 agonist – agonists of human S1P4 receptor. 0.35% of 220,000 active. AID 1509. activation, % at 4.98 µM. O95977. S1P4-expressing cell line, agonist reporter assay; in the data active means activation above about 11%;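 further: 0% = DMSO vehicle and 100% = reference agonist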
Target sequence (O95977 whole entry, looked up): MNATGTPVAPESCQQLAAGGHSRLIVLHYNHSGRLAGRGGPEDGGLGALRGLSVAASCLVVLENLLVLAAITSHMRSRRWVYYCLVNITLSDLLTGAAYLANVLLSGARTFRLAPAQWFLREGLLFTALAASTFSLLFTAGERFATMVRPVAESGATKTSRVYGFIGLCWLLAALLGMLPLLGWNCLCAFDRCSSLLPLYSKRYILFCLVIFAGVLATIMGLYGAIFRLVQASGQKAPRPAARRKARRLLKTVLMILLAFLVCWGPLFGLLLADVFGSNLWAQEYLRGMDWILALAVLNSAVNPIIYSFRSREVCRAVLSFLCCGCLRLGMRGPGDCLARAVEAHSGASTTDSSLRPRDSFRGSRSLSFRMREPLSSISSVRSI
HSF1 inhib – HSF1 inhibition. NIH3T3-HGL HSE-luciferase, MG132-induced, luminescence 8 h; hits give low values. AID 2098. activity change, negative = inhibition, % at 7.5 µM (by protocol). 0.77% of 300,000 active;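 active means more than half of replicate wells show activity change below -50%, luminescence cut by over half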;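 further: luciferase reports HSF-1 transcriptional activity via heat shock element; 0% = median of DMSO wells and -100% = zero luminescence signal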
Hsp70 act – Hsp70 transcriptional activation, primary screen. HeLa Hsp70 promoter luciferase reporter, luminescence; scaled: vehicle 0, proteasome-inhibitor control 100%. activation, % at 10 µM. 0.04% of 200,000 active. AID 1203;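 active means activation above the mean across all tested compounds plus 3 SD, cutoff set per campaign, cut at about 5.5% in these data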;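 further: 100% = MG132 at 30 µM as the positive control and 0% = DMSO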
S1P4 antag – human S1P4 receptor antagonism; 0.26% of 220,000 active; AID 1510; inhibition, % at 4.98 µM; S1P4-expressing cells, antagonist mode, reporter read-out; in the data active means inhibition above about 29%;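 further: 0% = wells stimulated with agonist and 100% = vehicle wells without agonist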
* hit, by the source's call; nt = not tested or not shown. A selection: hits, their analogues and other compounds. The true share with any hit is near 2.9%.

SMILES	HSF-1 act	S1P3 antagonist	S1P4 agonist	HSF1 inhib	Hsp70 act	S1P4 antag
O=C(O)COc1ccc(Br)cc1CP(=O)(c1ccccc1)c1ccccc1	-8	2	1	-5	nt	-2
NS(=O)(=O)c1ccc(CCNC(=O)c2ccc(C#CC3(O)CCCCC3)cc2)cc1	-54	16	2	-54*	0	-7
Cc1c(C(=O)NCCC2=CCCCC2)sc2ncnc(N3CCCCC3C)c12 (stereo not given)	-22	nt	nt	-3	nt	nt
CCCSc1nnc(C(C)C)n1N	-3	nt	1	-8	0	1
CCCCSCCCNC(=O)c1ccc(CS(=O)(=O)c2ccccc2OC)o1	10	nt	nt	-1	nt	nt
COc1ccc(-c2nnc(SC(C)C(=O)Nc3cccc(Cl)c3)o2)cc1 (stereo not given)	109*	30	0	56	0	-23
c1ccc2oc(-c3csc(NCC4CCCO4)n3)cc2c1 (stereo not given)	52*	-19	1	35	0	0
Cc1cc(C(=O)NC(CC(C)C)C(=O)O)cc(C)c1[N+](=O)[O-] (stereo not given)	4	6	1	-4	0	-9
COc1cc(OC)nc(Oc2ccccc2C(=O)Oc2ccc(C)cc2)n1	-8	nt	-2	-3	0	2
COC(=O)c1c(C)[nH]c(C(=O)/C=C/c2ccccc2)c1C	59*	-10	8	27	0	-12
OCCC1CN(Cc2ccccc2O)CCN1CCCc1ccccc1 (stereo not given)	-5	nt	nt	-13	nt	nt
COCCn1c(C)cc(C(=O)COc2ccc(C)nc2[N+](=O)[O-])c1C	-33	-1	1	-33	0	-2
Cc1c(Cl)ccc2c1NC(=O)[C@]21N[C@@H](CCC(N)=O)[C@H]2C(=O)N(c3ccc(F)cc3)C(=O)[C@H]21	-2	-21	1	2	0	2
COc1cc(NC(=O)c2cccs2)ccc1NC(=O)Cc1ccccc1	9	nt	nt	3	nt	nt
Cc1cccc(C)c1NC(=O)c1cccnc1	-76	nt	nt	-67*	nt	nt
Cc1ccc2nc(-c3cccc(S(=O)(=O)N(C)C)c3)cn2c1	16	15	0	-5	0	-6
CCN(CC)C(=O)C1CCCN(c2ccc([N+](=O)[O-])cc2/C=N/NC(=O)c2ccc([N+](=O)[O-])cc2)C1 (stereo not given)	-82	nt	-1	-78*	0	-4
COc1ccc(Cn2nnnc2C(c2ccc(N(C)C)cc2)N2CCC(C)CC2)cc1 (stereo not given)	16	7	1	8	0	-14
Nc1cccc2c1C(=O)N(c1ccccc1)C2=O	21	93*	nt	6	nt	nt
CCOC(=O)c1cc2c(=O)n3ccccc3nc2n(Cc2ccco2)c1=NC(=O)c1ccccc1OC	100*	-11	5	49	0	-4
Cc1cn(Cc2ccccc2Cn2cc(C)c(=O)[nH]c2=O)c(=O)[nH]c1=O	71*	5	0	27	nt	7
CCCCCCCCCCCC(=O)c1c(O)cccc1O	51*	13	-1	20	0	6
COc1nc(Nc2cccc(C(F)(F)F)c2)nc(OC)n1	59*	nt	-3	22	1	-9
Cc1cc(N2CCC(C)CC2)n2ncc(-c3ccccc3)c2n1	-81	13	-1	-79*	0	-18
Cc1cc(C)c(NC(=O)/C(=C/c2ccccc2)c2ccccc2)c(C)c1	7	-6	0	5	-1	-18
SMILES	HSF-1 act	S1P3 antagonist	S1P4 agonist	HSF1 inhib	Hsp70 act	S1P4 antag
CCCc1nnc(NC(=O)CCC(=O)N2CCC(C)CC2)s1	-2	nt	nt	1	nt	nt
COCC1CCCCN1C(=O)c1cc(COc2ccc3ncccc3c2)on1 (stereo not given)	-79	nt	nt	-72*	nt	nt
Clc1ccc(SCCCCN2CCOCC2)cc1	-14	9	1	3	0	-16
C#CC(=O)N(c1cccc(OC)c1)C(C(=O)NC1CCCC1)c1cccs1 (stereo not given)	nt	nt	1	nt	0	30*
CN(C(=O)c1ccccc1)c1nc2ccccc2s1	65*	-64	1	29	0	-15
CC(=O)c1cccc2c(O)c(C3=Nc4ccccc4C3=O)[nH]c12	62*	nt	-1	33	0	6
CCC1=NN(C(=O)c2ccc(Cl)cc2)C(O)(c2ccc(C)cc2)C1 (stereo not given)	29	nt	nt	11	nt	nt
Cc1ccccc1OCC(=O)N=Nc1c(O)n(C)c2ccccc12	5	-2	-1	10	nt	2
CCCn1cnc2cc(NCc3cccc(OC)c3)ccc21	51*	8	2	28	0	-12
COc1ccc(C)cc1NC(=O)C1CCN(C(=O)C2CC(=O)N(c3ccc(C)cc3)C2)CC1 (stereo not given)	2	nt	nt	-3	nt	nt
CCOc1ccc(C(C)=O)cc1CN1c2ccc(S(N)(=O)=O)cc2CC1C (stereo not given)	10	nt	nt	-10	nt	nt
Cc1nc2ccc(NC(=O)c3ccc(Cl)s3)cc2s1	34	56*	-3	25	0	-7
COc1cc(C(CCN2CCCCC2)c2c(OC)cc(OC)c3c(C)cc(=O)oc23)cc(OC)c1OC (stereo not given)	-10	nt	nt	2	nt	nt
COc1ccc2c(c1)CCc1c-2n[nH]c1C(=O)NCCC(C)C	51*	nt	nt	30	nt	nt
CCc1nccn1Cc1cc(C=O)ccc1OC	-9	-8	1	-1	0	-31
Cc1nnc(NC(=O)CSc2nc3ccccc3o2)s1	32	nt	-3	14	0	-18
CCc1ccccc1NS(=O)(=O)c1cc2c3c(c1)CCN3C(=O)CC2	62*	nt	nt	21	nt	nt
COc1ccccc1-n1c(SCC(=O)NC2CCS(=O)(=O)C2)nc2cc([N+](=O)[O-])ccc21 (stereo not given)	0	2	3	-1	0	-19
COc1ccc(OC)c(Cc2nnc(CCC(=O)N3CCN(C4CCCC4)CC3)o2)c1	37	nt	nt	10	nt	nt
CCCCn1c(N)c(N(CCC(C)C)C(=O)c2[nH]c(C)c(C(=O)OCC)c2C)c(=O)[nH]c1=O	2	nt	nt	-3	nt	nt
COc1cc(NS(=O)(=O)c2cc(C)ccc2OC)c(OC)cc1Cl	67*	7	-1	20	0	-15
Cc1ccc(-c2noc(CCC(=O)Nc3ccccc3C)n2)cc1	-4	-9	0	-2	0	-5
Cc1cccc(OCC(=O)Nc2ccc3c(c2)OCO3)c1C	5	18	0	10	0	-5
Cc1nn(CC(=O)Nc2ccc(Cl)c(S(=O)(=O)N(C)C)c2)c(C)c1[N+](=O)[O-]	12	-2	1	-2	-1	-17
Cc1c(C(=O)Nc2ccc(Cl)cc2)c2ccccn2c1CCc1ccncc1	66*	11	0	37	0	-5
SMILES	HSF-1 act	S1P3 antagonist	S1P4 agonist	HSF1 inhib	Hsp70 act	S1P4 antag
CCOc1ccc2nc(-c3cc(NC(C)=O)ccc3O)sc2c1	28	-3	0	12	0	-5
COc1cc(/C=N/NS(=O)(=O)c2ccc(C)cc2)ccc1OCc1cccc(C(=O)O)c1	-68	3	3	-64*	-1	-2
COc1ccc(Br)cc1CNC(=O)CCN1C(=O)COc2ccccc21	-74	39	0	-67*	0	-28
Cc1ccc(/C=N/N(Cc2ccccc2)c2ccccc2)o1	106*	5	4	60	0	-2
O=C(NN1C(=O)NC2(CCCCC2)C1=O)c1ccc(-c2ccc([N+](=O)[O-])cc2)o1	-44	nt	nt	-33	nt	nt
COc1ccc(C2CC(c3cccs3)=NN2c2nc(-c3ccccc3)cs2)cc1OC (stereo not given)	93*	nt	0	62	0	-4
